Assay results from PubChem BioAssay (NCI).
This is part of a sample that, as a whole, favours compounds with a hit. Of some 83,000 tested, about 20% had one in any assay.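 96-well plates, one dose, 48 hours. Percent growth reported; active if below 10.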 Unmarked numbers belong to inactive results. The source made the active and inactive calls.

How the values were obtained:
Assay in all cases: NCI-60 one-dose screen, 48 h (100 = growth as untreated, 0 = no growth, -100 = all killed)
Conditions in all cases: 10 µM unless noted
[1] = tested on: NCI-H23 lung
[2] = tested on: NCI-H226 lung
[3] = tested on: NCI-H322M lung
[4] = tested on: HOP-62 NSCLC
[5] = tested on: NCI-H460 lung
[6] = tested on: HOP-92 NSCLC
[7] = tested on: NCI-H522 lung
[8] = tested on: A549/ATCC NSCLC
[9] = tested on: 786-0 renal
[10] = tested on: COLO 205 colon

Compound | growth [1] | growth [2] | growth [3] | growth [4] | growth [5] | growth [6] | growth [7] | growth [8] | growth [9] | growth [10]
O=C(Nc1ccc(OS(=O)(=O)c2ccc(F)cc2)cc1)C1CCCCCC1 | 83.6% | 94.3% | 106% | 98.6% | 95.5% | 83.4% | 81.2% | 92.5% | 96.6% | 64.6%
C=C1CC[C@@H]2[C@](C)(COC(C)=O)[C@H](OC(C)=O)CC[C@@]2(C)[C@@H]1CC(Nc1ccc(S(=O)(=O)Nc2ncccn2)cc1)C1=CCOC1=O (stereo not given in full) | 29.6% | -16.6% (active) | 50.9% | 126% | 18.1% | 56.3% | -67.7% (active) | 44.7% | -10.1% (active) | -12.1% (active)
COc1ccccc1CNc1c2ccccc2nc2ccccc12 | 30.9% | 39.9% | 48.6% | 44.5% | 10.2% | 18.2% | 62.4% | 34.2% | 39.3% | 12.8%
Cc1cc(=O)oc2cc(OCc3nn4c(Nc5nc6ccccc6s5)c(-c5ccccc5)nc4s3)ccc12 | 83.3% | 92.2% | 90.7% | 90.2% | 83.8% | 77.1% | 76.6% | 94.4% | 103% | 104%
C=CCn1c(C)nc2ccc(Nc3nc(Nc4ccc5nc(C)n(CC=C)c5c4)c4ccccc4n3)cc21 | 32.8% | 67.4% | -13.4% (active) | -61.5% (active) | -69.5% (active) | 43.2% | -90.7% (active) | -83.1% (active) | -93.8% (active) | -92.3% (active)
C[C@@H](CO)[C@@H]1CCC=C2CC[C@]3(C)[C@H](CC[C@@H]4[C@@]5(C)CCCNC(C)(C)[C@@H]5CC[C@]43C)[C@H]21 | 67.9% | 94.6% | 78.3% | 91.1% | -67.1% (active) | 75.7% | 82.1% | 47% | 70% | -56.8% (active)
CCN(CC)CCn1c2ccc(O)cc2c2sc3cc(O)ccc3c(=O)c21 | 25.8% | 68.2% | 30% | 38.4% | 8.46% (active) | 60.5% | 35.1% | 21.6% | 27% | 30.3%
Cc1ccc(NC(=O)Cn2cc(CN3CCN(c4ccnc5cc(Cl)ccc45)CC3)nn2)cc1 | 90% | 84.9% | 97.7% | 70.3% | 92.2% | 52.6% | 87.3% | 93.4% | 96% | 98.8%
COc1ccc(C2=Nc3c(N)nc(N)nc3NC(c3cccc(Nc4ccnc5cc(C(F)(F)F)ccc45)c3)C2)cc1 (stereo not given) | 85.8% | 97.2% | 99.6% | 67.8% | 59.3% | 57.3% | 44.9% | 63.1% | 73% | 57.7%
O=C(NCCNc1nccc(Nc2ccc(S(=O)(=O)Nc3ccccn3)cc2)n1)c1cccc([N+](=O)[O-])c1 | 97.4% | 98.7% | 106% | 99.2% | 104% | 102% | 82% | 94.8% | 98% | 110%
O=C1/C(=C/c2ccc([N+](=O)[O-])cc2)COc2ccc(O)cc21 | 96.6% | 100% | 91.9% | 104% | 97.9% | 110% | 62.2% | 97.1% | 81.9% | 92.9%
COc1ccc(C(=O)C/C(=C\c2ccc(Cl)cc2)C(=O)NCc2ccccc2)cc1 | 90.6% | 73.4% | 84.5% | 82.6% | 74.4% | 86.2% | 60.7% | 84.7% | 99.2% | 108%
O=c1[nH]c(-c2ccccc2)nc2sc3cc(O)ccc3c12 | 84.6% | 79.6% | 81.2% | 105% | 84.1% | 94.8% | 75.5% | 81.6% | 79.3% | 110%
CCOC(=O)c1cc(C(=O)c2cc(OC)c(OC)c(OC)c2)n2ncccc12 | 38% | 29.6% | 48.1% | 32.2% | 10.3% | 73.6% | 34.8% | 24.1% | 26.5% | -24.7% (active)
COc1ccc(/C=C/C(=O)c2cccc(OCCCCOc3cccc(C(=O)/C=C/c4ccc(OC)c(OC)c4)c3)c2)cc1OC | 54.5% | 57.5% | 87.3% | 72.8% | 80.5% | 55.3% | 64.4% | 78% | 89.8% | 112%
CCC(=C(c1ccc(OCCN2CCCCC2)cc1)c1ccc(OCCN2CCCCC2)cc1)c1ccc(Cl)cc1 | -81% (active) | -66.4% (active) | -99% (active) | -73.7% (active) | -80.5% (active) | -83.6% (active) | -69.7% (active) | -72.2% (active) | -88.8% (active) | -66.3% (active)
COc1ccc(-c2ccc(=O)oc2-c2cc(OC)c(OC)c(OC)c2)cc1O | 25.9% | 42.7% | 43.5% | -29% (active) | -18% (active) | 89% | -11.7% (active) | 15.9% | -6.12% (active) | 12.5%
CCOCCNC1=C(Cl)C(=O)c2ccccc2C1=O | 80.7% | 121% | 108% | 110% | 94.9% | 127% | 82.9% | 101% | 105% | 130%
NC(=O)C(=O)c1ccccc1NC=O | 92.1% | 97.3% | 95.3% | 86.9% | 103% | 83.2% | 88.9% | 99.7% | 110% | 118%
OCCn1cc(-c2nc(-c3c[nH]c4ncccc34)cs2)c2cc(F)ccc21 | 76.2% | 48.4% | 66.3% | 71.9% | 65.7% | 52.3% | 45.5% | 63% | 81.9% | 66.4%
Nc1nc(N)c(-c2ccc(Cl)c(Cl)c2)c(CBr)n1 | 78.3% | 93.3% | 78.4% | 102% | 25.7% | 99% | 9.79% (active) | 27% | 52% | 76.6%
CCOC(=O)c1c(NC(=O)c2ccc(Cl)cc2)sc2c(CN(C)C)c(O)ccc12 | 88% | 96.1% | 61.3% | 84.6% | 71.3% | 1.75% (active) | 76.5% | 69.6% | 69.8% | 5.48% (active)
Cc1cc(N2CCCCC2)cc(C)c1-c1csc(NC(=O)c2ccncc2)n1 | 45.1% | 60.6% | 78.2% | 62.5% | 66.9% | 53.8% | 44.1% | 49.1% | 77.5% | 60.6%
Cc1ccc(NC(=O)c2sc3nc(C)c(Br)c(C)c3c2N)cc1 | 73.8% | 47.7% | 51.2% | 34.9% | 54.4% | -5.03% (active) | 71.9% | 67.7% | 30.5% | 84.9%
